Molecules are shown by their SMILES. Out of some 2,300 compounds screened, about 1,400 (61%) were called active. About 7% were inconclusive and are not listed. No rule for the calls is given here. The set was probably picked from earlier hits. Only a sample is shown. Entries with a potency or affinity are not part of this list.

FAD-linked sulfhydryl oxidase ALR (Homo sapiens), sequence (P55789 whole entry, looked up): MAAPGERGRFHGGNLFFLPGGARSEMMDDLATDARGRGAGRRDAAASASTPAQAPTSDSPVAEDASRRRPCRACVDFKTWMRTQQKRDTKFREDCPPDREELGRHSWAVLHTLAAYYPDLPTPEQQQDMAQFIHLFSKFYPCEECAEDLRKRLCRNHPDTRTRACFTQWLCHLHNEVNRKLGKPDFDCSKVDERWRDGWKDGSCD

This assay concerns the target FAD-linked sulfhydryl oxidase ALR (Homo sapiens) (UniProt P55789). As to the kind of experiment: ALR-catalysed DTT oxidation blockers – biochemical, H2O2 detection, luminescence, cherry-pick, dose response (AID 493248). Particulars: purified ALR, H2O2 HRP-luminol luminescence; at 10 µM (top of the series).
Take `Cc1ccc2cc3cc(C(=O)NCCCN4CCCC4=O)oc3nc2c1`: the activity change, negative = inhibition is -55.2%.

For `Cc1nc(C)c(-c2csc(Nc3cccnc3)n2)s1`, the activity change, negative = inhibition is -15.7%.

For `Cc1nc(C)c(-c2csc(Nc3ccc(O)cc3C)n2)s1`, the activity change, negative = inhibition was -3.91%.

In the case of `COc1cc(N)c(Cc2nccc3cc(OC)c(OC)cc23)cc1OC`, the activity change, negative = inhibition amounted to 5.91%.

Take `COc1cc(Sc2ccc(C)cc2)c(OC)cc1N`: the activity change, negative = inhibition is -74.8%.

Consider `Cc1cccc(/C=N/Nc2nncc3ccccc23)c1`, for which the activity change, negative = inhibition was -4.32%.

With `CC(/C=N/n1c(-c2ccc(C)cc2)n[nH]c1=S)=C\c1ccco1`, the activity change, negative = inhibition was -40.8%.

On to `CN1C(=O)CC(NNC(=O)c2ccc(Cl)cc2)C1=O` (stereo not given), for which the activity change, negative = inhibition is -47.1%.

As to `O=C(N/N=C1/CCSC1)c1cc(Br)ccc1O`, the activity change, negative = inhibition is -17.6%.

In the case of `O=c1[nH]nc(CNc2ccc(O)cc2)c2ccccc12`, the activity change, negative = inhibition was -103%.

Regarding `COc1ccc(NCCc2ccccn2)cc1`, the activity change, negative = inhibition is 86.3%.

Consider `COc1ccc(Nc2ccccc2N)cc1`, for which the activity change, negative = inhibition came out at 221%.

On to `S=c1[nH]cc(-c2ccccc2)n1-c1ccccc1Cl`, for which the activity change, negative = inhibition was -24.1%.

As for `Nc1ccccc1C(=O)NNc1c2ccccc2nc2ccccc12`, the activity change, negative = inhibition is -69.6%.

As to `C/C(=N\NC(=O)c1ccccc1O)C1C(=O)c2ccccc2C1=O`, the activity change, negative = inhibition was -23.9%.

Regarding `CC(=O)Nc1ccc(NCN2C(=O)C3C4CCC(C4)C3C2=O)cc1` (stereo not given), the activity change, negative = inhibition was -86.6%.

With `CCc1cc2c3c(c1)C(C)CC(C)(C)N3C(=O)/C2=C1\SC(=O)NC1=O` (stereo not given), the activity change, negative = inhibition is -7.31%.

As for `C/C(=N\Nc1ccccn1)c1cccs1`, the activity change, negative = inhibition was -11.5%.

For `COc1ccc2c(c1)N(C)/C(=C/c1cccc[n+]1C)S2`, the activity change, negative = inhibition was -53.1%.

Consider `CCC(=O)Nc1cccc(-c2cnc3ccccc3n2)c1`, for which the activity change, negative = inhibition was determined as 3.89%.

With `CN1CCN(c2ccc(NC(=O)c3ccc(Cl)cc3)cn2)CC1`, the activity change, negative = inhibition is -19.7%.

Take `COc1cc(OC)cc(C(=O)N2CCC(N3CCN(c4ccccc4)CC3)CC2)c1`: the activity change, negative = inhibition is -61.4%.

With `CC(=O)NN1C(=O)/C(=C\c2ccc(O)cc2)SC1=S`, the activity change, negative = inhibition was -79.9%.

Regarding `O=C(C1CC1)N1CCN=C1SCc1ccc(Cl)cc1`, the activity change, negative = inhibition is -64.3%.

Take `O=C1c2ccccc2CSc2c(O)cccc21`: the activity change, negative = inhibition is -28.4%.

Turning to `CC(=O)Nc1ccc(S(=O)(=O)NNc2ccc([N+](=O)[O-])cc2)cc1`, the activity change, negative = inhibition is -103%.

For the molecule `O=C(C1CC1)N1CCN=C1SCc1ccc(F)cc1`, the activity change, negative = inhibition was -51.5%.

Turning to `CN(C)/C=N/c1sc2c(c1C#N)CCC2`, the activity change, negative = inhibition stood at 25.9%.

With `COC(=O)c1ccc(NC(=O)c2ccc(C)cc2)o1`, the activity change, negative = inhibition was -4.94%.

Consider `CN(C)c1ccc(/C=N/NC(=O)c2cccc(N3CCCC3=O)c2)cc1`, for which the activity change, negative = inhibition was -16.6%.

`CC(=O)Nc1cccc(N2CCCC2=O)c1`: the activity change, negative = inhibition was -18.2%.

On to `CCc1c(C)sc(NC(=O)c2cc(C)no2)c1C#N`, for which the activity change, negative = inhibition is -63.3%.

On to `COC(=O)c1ccc2[nH]c3c(c2c1)CC(C)CC3` (stereo not given), for which the activity change, negative = inhibition was -6.7%.

For the molecule `Cc1nc2ccc(S(=O)(=O)N(C)CC(=O)NCc3ccc(N(C)C)cc3)cc2s1`, the activity change, negative = inhibition is -41.2%.

With `CCN1C(=O)c2ccc(C(=O)Nc3ccc(O)cc3C)cc2C1=O`, the activity change, negative = inhibition was -50.1%.

In the case of `CCn1c(CN(C)c2ccccc2)nc2ccccc21`, the activity change, negative = inhibition is -7.07%.

`CCn1c(-c2ccc(N)cc2)nc2ccccc21`: the activity change, negative = inhibition is -17.3%.

For `CN(Cc1nc2ccccc2n1C)c1ccccc1`, the activity change, negative = inhibition was -32.4%.

As to `CCN(Cc1nc2ccccc2n1C)c1ccccc1`, the activity change, negative = inhibition was -11.5%.

As to `O=C(Nc1ccc(O)cc1)c1cc2n(n1)C(C(F)(F)F)CC(c1ccco1)N2` (stereo not given), the activity change, negative = inhibition was -82.6%.

Consider `c1ccc2c(-c3csc(-c4ccncc4)n3)c[nH]c2c1`, for which the activity change, negative = inhibition is -10.2%.

For `CCCCCCC(=O)N/N=C/c1ccco1`, the activity change, negative = inhibition was -28.6%.

On to `COc1cc(C=NNC(=O)c2ccc(NS(=O)(=O)c3cccs3)cc2)cc(Br)c1O`, for which the activity change, negative = inhibition was determined as 165%.

Regarding `COc1nc(-c2ccccc2Cl)ccc1C#N`, the activity change, negative = inhibition is -32.6%.

As to `Cc1ccc2cn[nH]c2c1N`, the activity change, negative = inhibition is -36.2%.

Consider `O=S(=O)(Nc1ccccc1O)c1ccc(Cl)nc1`, for which the activity change, negative = inhibition is -36.8%.

Turning to `COc1ccc(N2C(=O)CC(NNc3ncc(Cl)cc3Cl)C2=O)cc1` (stereo not given), the activity change, negative = inhibition is -50.3%.

With `CC1=NN(C(=O)c2ccc(Br)cc2)C(O)(c2ccccc2)C1` (stereo not given), the activity change, negative = inhibition amounted to 286%.

Regarding `O=C(NCc1ccc2c(c1)OCO2)C1CC(=O)N(c2ccc(O)cc2)C1` (stereo not given), the activity change, negative = inhibition is -108%.

Consider `Cc1noc(C)c1S(=O)(=O)N(CC(=O)NCc1ccc2c(c1)OCO2)c1ccc(C(C)C)cc1`, for which the activity change, negative = inhibition is 1.03%.

For `O=c1[nH]n(-c2ccc(Cl)cc2)c2ncccc12`, the activity change, negative = inhibition is 291%.

Consider `O=C(CCCC(=O)c1ccccc1)Nc1ccc(O)cc1`, for which the activity change, negative = inhibition turned out to be 182%.

Turning to `S=c1[nH]nc(Cc2noc3ccccc23)n1-c1ccc(Cl)cc1`, the activity change, negative = inhibition was -49.3%.

Consider `COc1ccc(OC)c(/C(C)=N/Nc2ccc(C(=O)O)cc2)c1`, for which the activity change, negative = inhibition was -31.7%.

As for `COc1ccc(CNc2nc3ccccc3n2CCN2CCCCC2)cc1`, the activity change, negative = inhibition worked out at 35.3%.

Take `O=C(O)c1ccc(N(c2ccccc2)c2ccccc2)cc1`: the activity change, negative = inhibition is -77.1%.

As to `Brc1c(CSc2nnc(-c3ccco3)o2)nc2ccccn12`, the activity change, negative = inhibition was -95.5%.

Consider `CCN(c1ccc(C)c(C)c1)S(=O)(=O)c1ccc2c(c1)CCN2C(=O)CCC(=O)O`, for which the activity change, negative = inhibition was -9.61%.

In the case of `CCc1c(C)[nH]n(-c2ccc(Oc3ccccc3)c(S(=O)(=O)O)c2)c1=O`, the activity change, negative = inhibition is -7.16%.

Consider `Cc1cc(-c2n[nH]c(=S)o2)c(C)n1-c1ccccc1`, for which the activity change, negative = inhibition is 19.3%.

In the case of `COc1ccc(-c2csc(N(CCCN(C)C)C(=O)c3ccc(F)cc3)n2)cc1`, the activity change, negative = inhibition is -32.9%.

Regarding `CS(=O)(=O)N1CCN=C1SCc1cccc(F)c1`, the activity change, negative = inhibition was -0.153%.

Regarding `CCCS(=O)(=O)N1CCN=C1SCc1ccc(F)cc1`, the activity change, negative = inhibition was -0.819%.

Turning to `S=c1[nH]nc(-c2c[nH]c3ccccc23)o1`, the activity change, negative = inhibition is -89%.

Take `CCn1c(-c2cc(OC)c(OC)c(OC)c2)n[nH]c1=S`: the activity change, negative = inhibition is -1.45%.

On to `CCCCCCCCN1[C@@H](CC(=O)O)c2ccc(C(F)(F)F)cc2S1(=O)=O`, for which the activity change, negative = inhibition is -22.2%.

For `COc1cccc2c3c(c(=O)[nH]c12)CCC(C)(C)O3`, the activity change, negative = inhibition was -20.3%.

Take `CCn1c(SCc2nc3sc(C(=O)O)c(C)c3c(=O)[nH]2)nc2ccccc21`: the activity change, negative = inhibition was -10.8%.

As for `Cc1ccsc1C=Nc1ccc(O)cc1`, the activity change, negative = inhibition is -98%.

On to `Cc1cccc(Oc2ccc(N)cc2)c1`, for which the activity change, negative = inhibition was -1.09%.

In the case of `Nc1ccc(Oc2cc(N)cc(Oc3ccccc3)c2)cc1`, the activity change, negative = inhibition was 29.7%.

For `CNc1nn(-c2cccc(Cl)c2)nc1N`, the activity change, negative = inhibition is -9.08%.

As for `c1ccc(-c2cnc(CN3CCN(c4ccccc4)CC3)o2)cc1`, the activity change, negative = inhibition was -44.8%.

Consider `COc1cccc(/C=N/n2c(-c3n[nH]c4c3CCC4)n[nH]c2=S)c1O`, for which the activity change, negative = inhibition is -33.1%.

As for `CCCC(C)NC(=O)Cc1ccc(Br)cc1` (stereo not given), the activity change, negative = inhibition came out at 60.9%.

Consider `CCCN1CCC(=O)N([C@H](CSc2ccc(OC)cc2)c2ccccc2)CC1`, for which the activity change, negative = inhibition is 1.83%.

Consider `O=S1(=O)N=C(Nc2ccc(O)cc2)c2ccccc21`, for which the activity change, negative = inhibition came out at 176%.

Regarding `Cc1ccc(-c2c(C(=O)O)c(C(=O)O)c3n2CSC3)cc1`, the activity change, negative = inhibition is -43.7%.

`S=c1[nH]nc(-c2ccco2)n1/N=C/c1ccccc1`: the activity change, negative = inhibition amounted to 0.752%.

Regarding `Cc1n[nH]c(=S)n1/N=C/c1ccccc1`, the activity change, negative = inhibition is -93.3%.

The values are drawn from PubChem BioAssay AID493248 (Broad Institute, 2011).
